system: RARb:RXRa (NR concentration 270 nM, RXRa partner concentration 90 nM); test: PBM binding z-score (relative to random genomic background probes); higher = stronger binding; sequences stand for … in GC…GCGATTGACAGCGTAGAATGAAGG
How it was run: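 Binding z-scores take random background probes as their reference. They come from custom Agilent 4×180K protein-binding microarrays incubated 1 h with ligand-free nuclear receptor dimers, with antibodies against each partner (one per run) detecting binding. Scanned fluorescence was regression-normalized.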

Row | Sequence | PBM binding z-score
1 | CCTAGTTGGTCAGCAGGTCACACACCGGATATGA | 2.75
2 | TGAAGGAGGTTAAAGATCAGGGAACGTGGCGTCG | 1.74
3 | GCTAGCAGGCCAATTGGGTCACTCAATGACGGGC | 1.54
4 | TCAGACTGGTGAAGGTAACTCAGGTACGCAGTCG | -0.0149
5 | CAGCCTAGGTCACGGCCAGTATAGGAGGAACGTT | 4.6
6 | CTCGAAAGGTCGTGCTCAGGTGAGTAAACCAAAC | 3.98
7 | GCTTGAAGATCAAGGTTAAGAAAGACTAAGCTAA | 0.778
8 | CCTAGCAGGCCGGGGTCACTCAAGCATTTCGCTT | 3.53
9 | CAGCCTAGGTCAGGGCCACTATAGGAGGAACGTT | 3.44
10 | CCGACTGGAGCAAAGGTTACCATACTCAGTACGA | 1.74
11 | TGAATGAGGTTATAAGATCTGGGAACGTTGCAAA | 1.07
12 | GATACAGGGTCAGCTAGAGGCCAGGGTATGGAAA | 4.06
13 | ACACACAGGTGATGAAGGTAACTCAGGCTATCAT | 0.355
14 | AGCTCTAGGTAAAGATAGTTCAGTGAATGCAAAT | 0.525
15 | CCTACTGGGCCAAAAAGGTCAATGATGCCGATAA | 4
16 | GCTCGGACGACAAGGTCAGAGCTTTGTCCGTAGA | 2.84
17 | GGAACGAGGGCAAAGTTGATAGCTTCTGTCGACG | 2.14
18 | ATATGTGGGTTACATCCGGGTCATTCAGGCTATG | 2.01
19 | CGAACTAGGTCATTGACAGGACTGTGAATAGTAA | 3.43
20 | TGAATGAGGTTATAAGATTAGGGAACGTTGCAAA | 1.15

Row | Sequence | PBM binding z-score
21 | GCTAGTTGCTCAGTAAAAGGTCACACACCGGTCG | 4.1
22 | TTACCAAGGTGAGCTGAGGTCGTTAATCCAACTC | 1.59
23 | ACAGACAGGTGAGTGAAGGTAACTCATCTGGACG | 0.49
24 | GCGACTGGGGCATCAGCAGGTTATCATAACTTAA | 0.845
25 | ACTATTAGTTGACTTAGGGTAACCGATACGACGC | 0.582
26 | TCTCGGAGGACAGGAAGGTCAGAGCTTTCCAGAG | 2.76
27 | CTGCCTAGGTCAGGGCCAGTATAGGAGGAACGTT | 3.38
28 | TGAATGAGGTTATAAAATCAGGGAACGTTGCAAA | 0.918
29 | ACAGACAGGTGATGAAGGTGACTCAGGCTATCAT | 0.728
30 | CGACCAAGGTCATAGGAGGTCAGTGAAGACAGAT | 5.22
31 | GTTACAGGGTCAGCTAGAGGCCAGAGTATGGAAA | 4.27
32 | CCTTACGGGTCACTGACAGGTTATACCATTTGGA | 4.14
33 | ATCTCTAGGTAAAGTTCAGTGAGAGATCGATAGA | 2.58
34 | ATCTCTAGGTAACAAATTCAGTGAAAGAGAGGAC | 0.701
35 | CGTCCAAGGTCAAGGTCAGTGTAAGAGACTCGAA | 5.47
36 | CGTACAAGGTCAGAGAGGTCAGTGAATGCCGAGT | 5.17
37 | ACTTACGGGTAAACGAGGTTATAGCACGCGTATA | 0.846
38 | GCTGCTAGGTCAGGTGGGTCAGCTAACGGGTACG | 3.56
39 | CCTACTGTGCCACGAAAGGTCATTGATTCAGTGA | 3.96
40 | CCTGCTAGGTCAATGGTCAGCAAAAGCAGCTCGC | 3.86
